High-throughput results: PubChem BioAssay, National Center for Advancing Translational Sciences (NCATS)
HEK293 tox – Cytotoxic Profiling in HEK 293 Cell Line of Diverse Libraries Using Quantitative High-Throughput Screening. AID 1345083, 2018. hit rate 6.6% among 94,000. Potency, µM (series often up to 115 µM), for inactives: top-dose activity change, negative = cytotoxicity, hits mostly inhibitors. HEK 293 viability, ATP luminescence (CellTiter-Glo), 48-72 h; also: nearly all actives have a fitted effect of over 60% in size
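Read-out: CellTiter-Glo ATP luminescence. Cells: HEK 293, 250 cells/well. Exposure: 48 or 72 hr, 37 degree Celsius.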
FLuc inh – Firefly luciferase inhibition profiling of diverse chemical library using quantitative high-throughput screening; Luciferin 4-monooxygenase (Photinus pyralis), P08659; purified P. pyralis luciferase, luminescence, biochemical; Potency, µM (top dose mostly 115 µM), most hits filed as inhibitors; hit rate 2.5% among 76,000; AID 1347043, 2019; also: nearly all actives have a fitted effect of over 65% in size
Target sequence (P08659 whole entry, looked up): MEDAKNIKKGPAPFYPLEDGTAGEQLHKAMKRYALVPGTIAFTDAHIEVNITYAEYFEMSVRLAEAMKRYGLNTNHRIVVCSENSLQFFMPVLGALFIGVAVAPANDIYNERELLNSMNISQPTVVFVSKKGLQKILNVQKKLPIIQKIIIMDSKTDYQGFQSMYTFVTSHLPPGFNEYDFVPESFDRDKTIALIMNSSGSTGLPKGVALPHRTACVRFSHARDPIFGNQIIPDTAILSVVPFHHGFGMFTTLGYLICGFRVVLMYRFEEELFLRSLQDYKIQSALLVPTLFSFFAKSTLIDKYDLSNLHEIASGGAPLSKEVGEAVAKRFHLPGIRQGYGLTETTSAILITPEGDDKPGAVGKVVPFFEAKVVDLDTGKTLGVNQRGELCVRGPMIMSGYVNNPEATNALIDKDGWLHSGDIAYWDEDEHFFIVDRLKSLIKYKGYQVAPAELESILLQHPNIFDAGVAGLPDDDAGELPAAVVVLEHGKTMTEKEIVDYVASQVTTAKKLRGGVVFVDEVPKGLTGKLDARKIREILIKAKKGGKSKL
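Luminescence read by CCD imager after adding enzyme (10nM final) to wells holding compound, titrated in qHTS. Substrates 10uM each D-luciferin and ATP; buffer 50mM Tris acetate pH 7.5, 10mM Mg acetate, Tween-20, BSA.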
NIH3T3 tox – Cytotoxic Profiling in NIH 3T3 Cell Line of Diverse Libraries Using Quantitative High-Throughput Screening | NIH 3T3 viability, CellTiter-Glo ATP luminescence, 48-72 h | Potency, µM (doses to about 96.7 µM), for the others: at the top dose activity change, negative = cytotoxicity, most hits filed as inhibitors | hit rate 4.3% among 94,000 | AID 1345082, 2018; also: nearly all actives have a fitted effect of over 55% in size
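NIH 3T3 cells at 400 cells/well received 23 nL of compound by pintool and were incubated 48 or 72 h at 37 °C. Viability was read as ATP-coupled CellTiter-Glo luminescence.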
hNpr1 antagonist – Natriuretic polypeptide receptor (hNpr1) antagonism - Primary qHTS. Atrial natriuretic peptide receptor 1 (Homo sapiens), P16066. HEK293 hNpr1 GloSensor cGMP, ANP-stimulated luminescence. Potency, µM (highest dose often 46.3 µM), without a hit: at the highest dose activity change, negative = inhibition, most hits filed as inhibitors. hit rate 1.6% among 76,000. AID 1347048, 2019; calls by dose curve; also: nearly all actives have a fitted effect of over 60% in size
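HEK293 cells stably expressing human Npr1 and cGMP GloSensor pGS-40F, loaded 2 h with 2% GloSensor reagent, given compound 30 min at room temperature. Luminescence read before and 20 min after 0.1 nM hNppA.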
* = called active by the depositor; i = inactive; ? = inconclusive; / = not tested or not shown; [ ] = remark or other dose. Only some compounds are listed: those with a hit (about 11% of all), similar ones and a draw of the others. Unless noted, calls follow the shape of the dose curve; as a rule, active = well fitted curve in the direction sought with a large enough effect; inconclusive = small, poorly fitted or top-dose-only effect, or another doubt; inactive = no such curve, though single readings can be large; an effect the other way counts as inactive or inconclusive. % is scaled to controls: 0 for no effect and ±100 for the full control effect; potency is read from the fitted curve at half-maximal effect.

SMILES	HEK293 tox	FLuc inh	NIH3T3 tox	hNpr1 antagonist
CN(C)c1ccc2c(c1)CN(C(=O)c1cnn(C)c1)CCO2	-2.5%	/	-23.7%	/
COCCNC(=O)c1cc(-c2cc(Cl)cc(Cl)c2)c2nncn2n1	-9.2%[172 µM]	/	-4.0%[138 µM]	/
Cc1cccc(-c2ccccc2C(=O)N2CCCC(CO)(Cc3ccccc3F)C2)c1 (centres undefined)	20µM*	i	79.4µM*	-9.3%
COc1cccc(-c2ccc(CN3CCCC(NC(=O)C(C)(C)C)C3)cc2)c1 (centres undefined)	50.1µM*	/	?	/
c1ccc(-c2nc3ncccc3[nH]2)nc1	?	i	?	21.1%[70.6 µM]
O=C(Cc1ccccn1)N1CCCC2(CN[S+](=O)([O-])c3cccnc3N2)C1 (centres undefined)	-6.9%	/	i	/
CCNC(=O)N1CCCC(Cc2ncc(C)n2C(C)C)C1 (centres undefined)	i	i	-15.0%	2.1%
c1cnc2nc(-c3c[nH]c4ncccc34)[nH]c2c1	?	89.1µM*	?	12.4%[70.6 µM]
O=C(C[C@@H]1CCNC[C@@H]1Cc1cc(CSc2ccccc2)on1)NC1CCCCC1	89.1µM*	i	100µM*	-4.1%[70.6 µM]
COC(=O)CNC(=O)c1ccc2nc(-c3ccncc3)oc2c1	-4.0%[172 µM]	/	-0.9%[138 µM]	/
Cc1ccccc1-c1ccnc(-c2nnc(C)n2Cc2ccncc2)c1	?	i	-15.2%[138 µM]	-0.2%[70.6 µM]
CN(C)C(=O)N1CCN(Cc2ccccc2-c2cccnc2)CC1	-11.2%[172 µM]	/	-25.3%[138 µM]	/
CC(=O)Nc1ccc([S+](=O)([O-])NC2CCN(CCn3nc4n(c3=O)CCCC4)C2)cc1 (centres undefined)	0.6%	/	0.0%	/
O=C(c1nc2sccn2c1-c1cccc(C(F)(F)F)c1)N1CCCCC1	?	/	-25.0%	/
S=C(Nc1cccc2ccccc12)N[C@H]1CO[C@H]2[C@@H]1OC[C@H]2OCc1ccccc1	63.1µM*	i	?	?
CC(=O)Nc1cc(-c2cn(C)c(=O)n3cc(CN4CC[S+](=O)([O-])CC4)nc23)ccn1	-17.2%[172 µM]	i	100µM*	1.1%[70.6 µM]
O=S(=O)(c1cccc(C(F)(F)F)c1)N1CCN(c2ccc3nnc(-c4ccccc4)n3n2)CC1	-11.4%	/	-33.2%	/
CCCn1cc(-c2ccncc2)cc1C(=O)N1CCN(c2ccccc2F)CC1	44.7µM*	i	?	-19.9%
O=C(C1CC1)N1CCN(c2nccc(Nc3ccccc3Cl)n2)CC1	?	/	22.4µM*	/
Cc1ccc(Nc2ccnc(N3CCCC(C(=O)NCc4ccc5c(c4)OCO5)C3)n2)cc1 (centres undefined)	7.94µM*	/	12.6µM*	/
COc1cccc(-c2cc3c(=O)n(CC(O)c4ccc(C(C)C)cc4)ccn3n2)c1 (centres undefined)	?	i	?	-23.4%
COc1ccnc(-c2nnc3ccc(N(C)Cc4ccccc4)nn23)c1	56.2µM*	i	?	-10.0%[70.6 µM]
Cc1noc2c(N(C)C)cc(-c3cccc(C(F)(F)F)c3)nc12	-12.9%[172 µM]	i	?	-23.9%[70.6 µM]
COc1cccc(CNC(=O)c2c(C)oc3ccn(Cc4ccc(F)cc4)c(=O)c23)c1	39.8µM*	i	?	-18.9%
CC1(C)C(=O)N(CCOc2ccccc2)[C@H]2CN(c3cccc(C(F)(F)F)c3)C[C@@H]2[S+]1(=O)[O-]	17.8µM*	i	11.2µM*	2.3%
SMILES	HEK293 tox	FLuc inh	NIH3T3 tox	hNpr1 antagonist
Cc1ccnc(N2CCN(C3CCC4(CCNCC4)CC3)CC2)c1	44.7µM*	i	?	0.4%
COCCNC(=O)[C@H]1C[C@H](Oc2ccccc2)CN1Cc1ccc2[nH]ccc2c1	10µM*	i	?	-3.7%
c1ccc(-c2noc(-c3ccccc3OC3CNC3)n2)cc1	?	22.4µM*	28.2µM*	?
O=C(NCc1cccc(F)c1)c1nc2c(o1)CCN(CC1CCCC1)CC2	-29.9%[172 µM]	i	?	-5.4%[70.6 µM]
Cc1noc2c(-c3cccc(CO)c3)cc(-c3cccc(C(F)(F)F)c3)nc12	44.7µM*	i	25.1µM*	-2.9%[70.6 µM]
COC[C@H]1C[C@@H](NC(=O)c2nc3ccccc3s2)[C@H](O)[C@@H]1O	-5.3%[172 µM]	i	-6.8%[138 µM]	-9.5%[70.6 µM]
COc1ccc(Nc2cc3c(cn2)CN(C)CCN3)cc1OC	-29.8%[172 µM]	i	?	-1.3%[70.6 µM]
CSc1ccc(-c2cccc(CN3CCC(N[S+](=O)([O-])CCC(F)(F)F)CC3)c2)cc1	-21.6%	/	?	/
Cc1ccc(CCN2CCCCC23Cc2ccccc2CN(C(=O)CCC(=O)O)C3)cc1 (centres undefined)	2.7%	/	2.5%	/
COc1ccccc1CN1Cc2cc(NC(=O)c3ccc([N+](=O)[O-])cc3)ccc2OC(C)C1=O (centres undefined)	?	i	?	0.9%
Cc1ccccc1C(=O)N1CC(N2C(=O)c3c(c(C)nn3-c3ccccc3)C2C(C)C)C1 (centres undefined)	50.1µM*	/	?	/
COc1ccc(Nc2ncc(-c3cnn(C)c3)c3c2OCC3)cc1	?	25.1µM*	?	6.2%[70.6 µM]
O=C(CCn1cnc2ccccc2c1=O)NC1CCCN(CCc2ccccc2)C1 (centres undefined)	-1.8%	i	-0.1%	-1.8%
CCN(CC)C(=O)CCc1c(C)nn(-c2ccc(F)cc2)c1Oc1ccccc1C	?	i	39.8µM*	-20.6%
COc1ccccc1-n1c(=O)c(C(=O)N2CCC(c3ccccc3)CC2)nc2cccnc21	i	/	-3.4%	/
FC(F)(F)c1cccc(C2=NOC3(CCCN(Cc4cccs4)C3)C2)c1 (centres undefined)	?	i	35.5µM*	-9.4%
COc1ccccc1Nc1cnc2ccc(-c3ccc(F)cc3)nn12	70.8µM*	i	?	-9.7%[70.6 µM]
COCCN(C)C(=O)C(C)(C)Oc1nn(Cc2cccc(Cl)c2)c2ccccc12	89.1µM*	i	79.4µM*	-21.7%[70.6 µM]
CC(C)n1cc(-c2cc(C(=O)N(C)Cc3cccnc3)c3cc(F)ccc3n2)cn1	?	35.5µM*	-18.6%	-2.1%
O=C(Nc1ccccc1)c1ccc2c(c1)OCCN(c1ccccc1)C2	112µM*	?	-62.5%[138 µM]	?
